“And” between values parts separate entries of the source, which are not always exact repeats. Identical values can stand only once. Inconclusive results are not listed. The source made the active and inactive calls.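 The calls were made as follows, unless noted: active = compounds whose cell count with miR-34 switched on is under 0.7 times the count with it off; inactive = the rest.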

The first experiment is described as follows: growth inhibition of DIPG cells – cell-based, MIPE5.0 library, qHTS (AID 1347068; cut-off not given, nearly all actives have IC50 up to about 30 µM;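 as to IC50: cells exposed to compound for 48 hours before viability readout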). The note with it: SU-DIPG-XXV viability. On the technique in general: Quantitative high-throughput screening tests each substance at several concentrations.
What is called IC50 is the concentration needed to halve the response being measured. For the compound `COc1cc([C@@H]2c3cc4c(cc3[C@@H](O)C3COC(=O)C32)OCO4)cc(OC)c1O` (stereo partly specified), the IC50 is 0.332 µM (active).

As to `COC1=C[C@@H]2[C@@H]3Cc4ccc(OC)c(O)c4[C@]2(CCN3C)CC1=O`, the result was inactive.

As for `CC1=C(O)C(=O)C=C2C1=CC=C1[C@@]2(C)CC[C@@]2(C)[C@@H]3C[C@](C)(C(=O)O)CC[C@]3(C)CC[C@]12C`, the IC50 was 11.8 µM (active).

The next experiment is described as follows: viability loss with induced miR-34 in A549 – imaging, A549 dox-inducible miR-34, nuclei and caspase counts, primary screen (AID 1347080). To be noted: A549 miR-34 inducible, Hoechst nuclei count, 48 h; stronger effect = lower value.
Take `COc1cc(OC)c(OC)cc1C=O`: the fold change is 0.932 (inactive).

Take `[N-]=[N+]=CC(=O)OCC(N)C(=O)O` (stereo unspecified): the fold change is 0.832 (inactive).

In the case of `C[C@H](N)[C@H](O)c1ccc(O)c(O)c1`, the fold change is 0.912 (inactive) and 0.869 (inactive).

As to `CC[N+]1(C)CCCC(OC(=O)C(O)(c2ccccc2)c2ccccc2)C1` (stereo unspecified), the fold change is 0.964 (inactive).

As to `C[C@@H](N)[C@@H](O)c1ccccc1`, the fold change is 0.851 (inactive).

As to `ClC1C(Cl)C(Cl)C(Cl)C(Cl)C1Cl` (stereo unspecified), the fold change is 0.871 (inactive).

Turning to `O=C(O)CC[N+](=O)[O-]`, the fold change is 1.06 (inactive).

Take `C=CCC1(C(C)CCC)C(=O)N=C(S)NC1=O` (stereo unspecified): the fold change was 0.918 (inactive).

For the compound `CCCCCCCCCCCCCCCC[n+]1ccccc1`, the fold change is 0.867 (inactive) and 0.767 (inactive).

With `OC1CCCCC1N1CCC(c2ccccc2)CC1` (stereo unspecified), the fold change was 0.987 (inactive) and 1.03 (inactive) and 0.84 (inactive).

Take `COc1cc2c(cc1OC)C(C)NCC2` (stereo unspecified): the fold change is 0.83 (inactive).

Take `O=[N+]([O-])c1cc([As](=O)(O)O)ccc1O`: the fold change was 0.929 (inactive) and 0.938 (inactive).

With `COc1ccc2c(c1O)-c1c(OC)c(OC)cc3c1[C@H](C2)N(C)CC3`, the fold change was 0.862 (inactive).

Consider `COc1ccc2c(c1)[nH]c1c(C)nccc12`, for which the fold change was 0.845 (inactive) and 0.909 (inactive) and 0.923 (inactive).

Take `NC(N)=NOCC[C@H](N)C(=O)O`: the fold change is 1.01 (inactive).

On to `CN1C2CCC1CC(OC(c1ccccc1)c1ccccc1N)C2` (stereo unspecified), for which the fold change was 1 (inactive).

For `O=C1C=CC(=O)c2c(O)cccc21`, the fold change was 0.989 (inactive).

As for `CCOP(=S)(OCC)Oc1nc(Cl)c(Cl)cc1Cl`, the fold change is 0.887 (inactive).

As for `NCCc1c[nH]c2ccccc12`, the fold change is 1.02 (inactive).

In the case of `CN[C@@H](C)[C@@H](O)c1ccccc1`, the fold change is 0.905 (inactive).

With `COc1ccc2c3c([nH]c2c1)C(C)=NCC3`, the fold change was 0.95 (inactive).

Take `CN1CCc2cc3c(cc2C1O)OCO3` (stereo unspecified): the fold change is 0.923 (inactive).

`CNC(C)C(O)c1ccccc1` (stereo unspecified): the fold change is 0.894 (inactive).

Turning to `CC1=C(O)C(=O)C=C2C1=CC=C1[C@@]2(C)CC[C@@]2(C)[C@@H]3C[C@](C)(C(=O)O)CC[C@]3(C)CC[C@]12C`, the fold change is 0.911 (inactive).

Still in this experiment, the particulars now being: A549 miR-34 inducible, Hoechst nuclei count, 48 h; stronger effect = lower value; cell number ratio, induced over uninduced.
On to `CC1=NCCc2c1[nH]c1cc(O)ccc21`, for which the fold change was 0.845 (inactive).

Consider `NC(N)=NOCC[C@H](N)C(=O)O`, for which the fold change is 0.827 (inactive).

Take `CN(C)[C@@H]1C(=O)C(C(N)=O)=C(O)[C@@]2(O)C(=O)C3=C(O)c4c(O)ccc(Cl)c4[C@@](C)(O)[C@H]3C[C@@H]12`: the fold change is 0.926 (inactive).

Still in this experiment, the particulars now being: A549 miR-34 inducible, Hoechst nuclei count, 48 h; measured here: relative caspase fold change +Dox/-Dox.
In the case of `COc1cc(OC)c(OC)cc1C=O`, the fold change is 0.878.

For `[N-]=[N+]=CC(=O)OCC(N)C(=O)O` (stereo unspecified), the fold change was 1.38.

On to `C[C@H](N)[C@H](O)c1ccc(O)c(O)c1`, for which the fold change was 1.02 and 0.57.

In the case of `CC[N+]1(C)CCCC(OC(=O)C(O)(c2ccccc2)c2ccccc2)C1` (stereo unspecified), the fold change was 1.14.

For `CC1=NCCc2c1[nH]c1cc(O)ccc21`, the fold change came to 1.99.

`C[C@@H](N)[C@@H](O)c1ccccc1`: the fold change was determined as 1.36.

Consider `ClC1C(Cl)C(Cl)C(Cl)C(Cl)C1Cl` (stereo unspecified), for which the fold change worked out at 1.71.

Consider `O=C(O)CC[N+](=O)[O-]`, for which the fold change amounted to 2.1.

`C=CCC1(C(C)CCC)C(=O)N=C(S)NC1=O` (stereo unspecified): the fold change came to 2.58.

On to `CCCCCCCCCCCCCCCC[n+]1ccccc1`, for which the fold change is 1.06 and 4.42.

As to `OC1CCCCC1N1CCC(c2ccccc2)CC1` (stereo unspecified), the fold change is 1.87 and 1.57 and 4.

Turning to `COc1cc2c(cc1OC)C(C)NCC2` (stereo unspecified), the fold change was determined as 1.56.

Regarding `O=[N+]([O-])c1cc([As](=O)(O)O)ccc1O`, the fold change is 0.651 and 3.1.

For `COc1ccc2c(c1O)-c1c(OC)c(OC)cc3c1[C@H](C2)N(C)CC3`, the fold change worked out at 1.06.

As to `COc1ccc2c(c1)[nH]c1c(C)nccc12`, the fold change is 1.49 and 0.507 and 1.16.

In the case of `NC(N)=NOCC[C@H](N)C(=O)O`, the fold change was 1.39 and 1.69.

In the case of `CN1C2CCC1CC(OC(c1ccccc1)c1ccccc1N)C2` (stereo unspecified), the fold change turned out to be 2.1.

As to `O=C1C=CC(=O)c2c(O)cccc21`, the fold change turned out to be 0.796.

`CCOP(=S)(OCC)Oc1nc(Cl)c(Cl)cc1Cl`: the fold change is 1.26.

As to `NCCc1c[nH]c2ccccc12`, the fold change turned out to be 1.42.

`CN[C@@H](C)[C@@H](O)c1ccccc1`: the fold change was determined as 3.17.

Turning to `COc1ccc2c3c([nH]c2c1)C(C)=NCC3`, the fold change came out at 1.3.

`CN1CCc2cc3c(cc2C1O)OCO3` (stereo unspecified): the fold change was found to be 1.43.

On to `CNC(C)C(O)c1ccccc1` (stereo unspecified), for which the fold change is 2.97.

With `CN(C)[C@@H]1C(=O)C(C(N)=O)=C(O)[C@@]2(O)C(=O)C3=C(O)c4c(O)ccc(Cl)c4[C@@](C)(O)[C@H]3C[C@@H]12`, the fold change is 2.73.

Regarding `CC1=C(O)C(=O)C=C2C1=CC=C1[C@@]2(C)CC[C@@]2(C)[C@@H]3C[C@](C)(C(=O)O)CC[C@]3(C)CC[C@]12C`, the fold change was found to be 1.02.

Source of the values: PubChem BioAssay.
